# PubChem BioAssay
# Activity calls are given as the source filed them.
# What was measured:
# [1] = biological target: Albumin (Bos taurus) (UniProt P02769); experiment: bovine serum albumin binders on microarray, profiling panel, artefact control for SMM control protein annotation, biochemical, small-molecule microarray, Alexa647 label, 635/667 nm fluorescence (AID 1118); settings: BSA-A647 binding, fluorescence 635 nm, higher = more signal;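 note: score merges 667 nm emission intensity and signal-to-noise per printed compound spot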
# [2] = small-molecule microarray binders of probe aXIP, primary screen, biochemical, NeuroSMM set, 635/667 nm fluorescence (AID 1119); settings: higher = more signal, called active from +8 up or from −8 down;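 note: probe is the protein aXip251-270 applied at 1 µg/mL to compound-printed slides; binding of probe to printed compounds measured as 667 nm fluorescence plus signal to noise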
# [3] = small-molecule binders of probe aNOTCH3, primary screen, biochemical, small-molecule microarray, 635/667 nm fluorescence (AID 1120); settings: higher = more signal;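 note: probe is a biotin-tagged antibody raised against NOTCH3 rather than NOTCH3 protein; score merges spot fluorescence near 667 nm with spot signal to noise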
# [4] = small-molecule binders of probe aNOTCH2, primary screen, biochemical, small-molecule microarray, 635/667 nm fluorescence (AID 1121); settings: higher = more signal;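 note: score merges feature fluorescence read at 667 nm with its signal to noise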
# [5] = biological target: Carbonic anhydrase 2 (Homo sapiens) (UniProt P00918); experiment: CAII small-molecule binders, profiling panel, biochemical, small-molecule microarray, Alexa647-labelled CAII (AID 1122); settings: CAII-A647 binding fluorescence, higher = more signal
# [6] = COS7 lysate on small-molecule microarray, probe aHis, 635 nm (AID 1123); settings: COS7 cell lysate, fluorescence, higher = more signal;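 note: z-score combines 667nm fluorescence intensity with signal-to-noise per printed compound spot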
# [7] = compound binding in COS7 lysate, probe aLAP1, primary screen, cell lysate, small-molecule microarray (AID 1124); settings: probe aLAP1, fluorescence, higher = more signal;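 note: lysate comes from COS7 cells expressing LAP1 and is applied at 0.3 µg/mL; score merges spot fluorescence near 667 nm with signal-to-noise over triplicate slides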
# [8] = test system: Sam68 (KHDRBS1); experiment: Sam68 small-molecule binders, primary screen, biochemical, small-molecule microarray, 635 nm fluorescence (AID 1125); settings: small-molecule microarray binding, higher = more signal;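 note: score merges 667 nm channel intensity with signal to noise over triplicate slides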
# [9] = test system: Chordin-like protein 2 (CHRDL2); experiment: CHRDL2 small-molecule binders, primary screen, biochemical, small-molecule microarray, 635 nm fluorescence (AID 1126); settings: small-molecule microarray binding, fluorescence 635 nm; higher = more signal;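 note: printed compound slides probed with Chrdl2 protein at 4 µg/mL for 1 h at 4 C; score merges 667 nm emission intensity with signal to noise over three replicate slides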
# [10] = biological target: Concanavalin-A (Canavalia ensiformis) (UniProt P02866); experiment: ConA small-molecule binders, primary screen, artefact control for SMM control protein annotation, biochemical, small-molecule microarray, Alexa647 label, 635 nm (AID 1127); settings: ConA-A647 binding fluorescence, higher = more signal;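 note: z combines 667 nm emission intensity with signal-to-noise across three replicate slides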
# Chain of Concanavalin-A (Canavalia ensiformis) (P02866 whole entry, looked up): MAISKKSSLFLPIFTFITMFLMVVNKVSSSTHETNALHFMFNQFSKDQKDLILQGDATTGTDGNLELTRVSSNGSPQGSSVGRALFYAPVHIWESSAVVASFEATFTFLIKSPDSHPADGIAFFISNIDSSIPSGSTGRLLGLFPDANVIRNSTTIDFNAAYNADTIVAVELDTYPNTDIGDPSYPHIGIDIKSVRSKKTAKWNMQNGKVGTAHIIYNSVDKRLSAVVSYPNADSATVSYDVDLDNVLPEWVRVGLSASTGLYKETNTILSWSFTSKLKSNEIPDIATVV
# Chain of Albumin (Bos taurus) (P02769 whole entry, looked up): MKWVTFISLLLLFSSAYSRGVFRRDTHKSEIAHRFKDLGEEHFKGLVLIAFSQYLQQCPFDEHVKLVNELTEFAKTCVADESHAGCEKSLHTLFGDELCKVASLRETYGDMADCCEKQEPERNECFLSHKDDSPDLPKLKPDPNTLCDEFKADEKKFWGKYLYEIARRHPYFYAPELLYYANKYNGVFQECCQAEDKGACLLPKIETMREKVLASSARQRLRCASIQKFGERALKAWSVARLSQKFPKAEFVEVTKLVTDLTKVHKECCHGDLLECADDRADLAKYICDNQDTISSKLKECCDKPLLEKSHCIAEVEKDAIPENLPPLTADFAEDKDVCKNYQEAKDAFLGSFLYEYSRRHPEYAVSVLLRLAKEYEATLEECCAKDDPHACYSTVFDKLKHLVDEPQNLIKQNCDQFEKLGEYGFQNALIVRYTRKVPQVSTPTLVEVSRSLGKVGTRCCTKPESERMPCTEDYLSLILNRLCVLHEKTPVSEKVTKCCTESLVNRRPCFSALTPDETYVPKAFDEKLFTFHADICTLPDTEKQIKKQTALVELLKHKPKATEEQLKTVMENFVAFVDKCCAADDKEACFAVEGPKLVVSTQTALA
Compound,composite z-score [1],composite Z-score [2],composite z-score [3],composite z-score [4],composite z-score [5],composite z-score [6],composite z-score [7],composite z-score [8],composite z-score [9],composite z-score [10]
O=C1O[C@@H](c2ccccc2)[C@@H](c2ccccc2)N2[C@@H](c3ccccc3OCCO)[C@]3(C(=O)Nc4ccc(C#CCCO)cc43)[C@@H](C(=O)N3CCN(c4ncccn4)CC3)[C@H]12,0.717,1.37 (inactive),0.0208,-0.0811,0.298,2.09,0.176,1.19,0.0179,1.12
CC(C)(C)OC(=O)CC[C@@]1(C(=O)O)N=C(c2ccc(OCCCO)cc2)O[C@@H]1c1ccccc1CN=[N+]=[N-],0.939,0.242 (inactive),0.1,0.046,0.849,2.23,0.312,0.76,-0.309,1.18
CC(C)(C)OC(=O)CC[C@]1(C(=O)N2CCOCC2)N=C(c2ccc(OCCCO)cc2)O[C@H]1c1ccccc1,0.969,-0.131 (inactive),0.116,-0.17,0.834,2.75,0.135,1.02,-0.267,0.838
C=CCC(OC(C)=O)[C@@H]1[C@@H](N(Cc2cc3ccccc3o2)C(=O)c2ccc(C)cc2)c2cc(OCCCO)ccc2N1C(=O)Cc1ccc2ccccc2c1 (stereo not given in full),0.324,0.0991 (inactive),0.0311,-0.0077,-0.138,0.0465,-0.057,-0.366,0.208,-1.56
COc1cc(CO)cc(I)c1O[C@H]1C=C(C(=O)NCCO)C[C@@H](N(CC2CCCCC2)C(=O)c2ccc(C(F)(F)F)cc2)[C@@H]1O,0.388,0.527 (inactive),-0.0921,-0.147,0.055,0.461,0.621,1.27,0.398,0.352
CC(C)CNC(=O)[C@@]1(c2ccc([N+](=O)[O-])cc2)CC(=O)N(C2CCCCC2)[C@@H]1c1ccc(CO)cc1I,0.441,0.0911 (inactive),-0.0598,-0.0761,0.469,1.86,0.15,0.754,-0.662,0.282
CC(C)C(O)C1C=CC2C(=O)N(C)C(=O)C2N1N(c1ccccc1)c1ccccc1 (stereo not given),0.736,0.491 (inactive),-0.047,-0.0482,0.697,0.986,-0.37,-0.797,-1.17,-0.847
C[C@]1(C(=O)O)c2ccccc2C(=O)N(Cc2ccccc2)[C@H]1c1ccc(CO)cc1,-0.408,0.174 (inactive),-0.236,-0.0859,0.756,0.096,-0.581,-1.45,-1.48,-1.34
NC(=O)N1C(=O)C2C(C1=O)C1C=C(c3ccc(CO)cc3)C2C(C2CC2)N1Cc1sc2ccccc2c1Cl (stereo not given),0.849,0.742 (inactive),0.0225,-0.101,0.468,1.67,0.733,1.31,0.441,1.18
COCCOC(=O)N1C(=O)[C@@]2(c3ccccc31)[C@H](c1ccc(OCCO)cc1)N1[C@H](c3ccccc3)[C@H](c3ccccc3)OC(=O)[C@H]1[C@@H]2C(=O)Nc1nc2ccccc2s1,0.903,0.171 (inactive),-0.0059,-0.0089,0.55,2.74,0.676,1.3,0.232,1.17
CN(C)CCCCNC(=O)[C@H]1C[C@H]2C(=O)N3CCC[C@H]3C(=O)N2[C@H]1c1ccc(O)cc1,-0.813,0.11 (inactive),-0.738,-0.5,0.666,1.44,-0.642,-1.11,0.0994,-0.397
Cc1ccc(S[C@]2(C(=O)NCCN3CCOCC3)CC(=O)N(Cc3ccccc3C(F)(F)F)[C@@H]2c2ccc(CO)cc2I)cc1,0.274,0.139 (inactive),-0.171,-0.131,0.371,0.702,0.23,0.397,-0.777,-0.278
CC(C)C[C@@H]1NC(=O)[C@H]2C[C@@H](C(=O)NCCCCCC[N+](C)(C)C)[C@@H](c3cccc(OCCO)c3)N2C1=O,0.107,0.831 (inactive),-0.0967,-0.169,0.377,1.02,0.384,0.374,0.964,0.869
O=C1OCC=C[C@H]2OC34C=CCN(c5ccc(Cl)cc5)C(=O)[C@H]3N(CCCCCO)C(=O)[C@@H]4[C@@H]12 (stereo not given in full),0.387,0.0583 (inactive),-0.42,-0.168,0.807,-0.347,0.406,-1.56,-0.971,-0.893
CCOC(=O)[C@H]1C/C=C/C[C@H](C(=O)OCC)C(=O)O[C@H]2[C@@H](OC)O[C@H](CO)[C@@H](OC(=O)Nc3ccc(OC)cc3)[C@@H]2OC1=O,0.441,0.937 (inactive),0.292,0.0196,0.475,0.984,1.16,1.32,0.37,0.92
COc1ccc([Si](C)(C)[C@@H]2[C@@H](CC(=O)N3CCC[C@H]3CO)O[C@]3(C(=O)N(Cc4ccc(N5C(=O)c6cccc7cccc5c67)cc4)c4ccccc43)[C@H]2C)cc1,-0.647,0.296 (inactive),0.0996,-0.148,0.447,1.77,0.323,1.29,1.3,0.892
C=CCN1C(=O)[C@]2(CC=C)N=C(c3ccc(OCCCO)cc3)O[C@@H]2c2ccccc21,0.93,1.66 (inactive),0.193,-0.0648,0.675,1.35,0.053,1.33,0.689,1.14
CN1C(=O)[C@@]2(CCS(=O)(=O)c3ccccc3)N=C(c3ccc(OCCCO)cc3)O[C@H]2c2ccccc21,0.159,0.334 (inactive),0.058,-0.146,0.688,2.74,0.428,1.28,0.0089,1.1
O=C1NC(=O)C2C1C=CC(C(O)c1cc(C(F)(F)F)cc(C(F)(F)F)c1)N2Nc1ccc(Cl)cc1Cl (stereo not given),0.839,0.809 (inactive),0.0833,-0.0703,0.583,2.45,0.554,-0.163,-0.464,-0.415
CCCCN1CC=CC23O[C@@H]4/C=C\CCC(C)OC(=O)C4[C@H]2C(=O)N(CCCCCCO)[C@@H]3C1=O (stereo not given in full),0.5,-0.59 (inactive),-0.307,-0.228,0.86,0.177,0.54,-0.168,-0.361,-0.34
COC(=O)C[C@H]1O[C@]2(C(=O)N(C)c3ccccc32)[C@@H](C)[C@@H]1[Si](C)(C)c1ccc(C)cc1,0.683,0.397 (inactive),-0.113,-0.117,0.0614,0.311,0.218,1.16,0.0565,0.379
C#CCNC(=O)[C@H](Cc1ccccc1)NC(=O)[C@@H](N=[N+]=[N-])C(C)C,0.51,-0.197 (inactive),-0.0431,-0.134,0.179,0.88,0.0338,1.01,0.747,0.584
CC(C)(C)OC(=O)CC[C@]1(C(=O)NCCN2CCOCC2)N=C(c2ccc(OCCCO)cc2)O[C@H]1c1ccccc1,0.824,-0.985 (inactive),0.0636,-0.075,0.745,2.28,-0.657,0.218,-1.21,1.16
O=C1O[C@@H](c2ccccc2)[C@@H](c2ccccc2)N2[C@@H](c3ccc(O)cc3)[C@]3(C(=O)Nc4ccc(C#CCCO)cc43)[C@@H](C(=O)Nc3nc4ccccc4s3)[C@H]12,0.827,-0.0011 (inactive),-0.0265,-0.115,0.507,0.999,0.887,1.29,-0.0623,0.616
[N-]=[N+]=Nc1ccccc1[C@@H]1OC(c2ccc(OCCCO)cc2)=N[C@]1(CCS(=O)(=O)c1ccccc1)C(=O)NCCN1CCOCC1,0.734,0.131 (inactive),0.178,-0.0267,0.485,2.71,0.21,1.29,-0.22,0.478
C=C(/C(=C/C[C@@H](OC(=O)c1ccncc1)c1ccc(OCCO)cc1)c1cc(C(=O)OC)ccc1OC)C(C)C,0.277,0.443 (inactive),0.157,-0.124,0.269,1.06,-0.017,1.14,-0.0737,0.695
CN(C)C(=O)[C@]1(CCC(=O)OC(C)(C)C)N=C(c2ccc(OCCCO)cc2)O[C@@H]1c1ccccc1,0.383,0.666 (inactive),0.116,-0.0308,0.469,3.06,0.264,0.374,-0.792,0.34
